Measurements as given in PubChem BioAssay.
For part of these data: Entries with a potency or affinity are not part of this list. The source made the active and inactive calls. Unless noted, the rule behind the calls is not given here.

Legend:
[1] = antimalarial activity against Dd2 strain (AID 2302;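 active = growth inhibition above 50% at the single 2 µM test dose, taken to imply half-maximal potency below 2 µM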;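 note: 0% = DMSO untreated growth and 100% = chloroquine plus artemisinin killed control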); details: P. falciparum Dd2 in RBCs, LDH growth readout, 72 h; at 2 µM; hits give high values
[2] = HepG2 cytotoxicity, primary screen, cytotoxicity control for P. falciparum antimalarial project, cell-based, ATP luminescence (AID 2303;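 active = inhibition above 50%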;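 note: 0% = DMSO wells and 100% = digitonin-killed cells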); details: HepG2 viability, 24-48 h, at 10 µM, hits give high values
[3] = molecular target: L-lactate dehydrogenase (Plasmodium falciparum (isolate CDC / Honduras)) (UniProt Q27743); assay: PfLDH activity inhibition – cell lysate, 3D7 strain, counter-screen for P. falciparum growth inhibition project (AID 2304);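 note: 0% = vehicle and 100% = reference inhibitor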; details: P. falciparum 3D7 crude extract, LDH APAD/NBT absorbance; at 2 µM; hits give high values
[4] = inhibition of 3D7 malaria parasite growth – strain 3D7 (AID 2306);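 note: 0% = DMSO wells and 100% = chloroquine plus artemisinin control wells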; details: P. falciparum 3D7 erythrocytic growth, LDH absorbance, 72 h; at 2 µM; hits give high values
[5] = molecular target: Calcium-dependent protein kinase 1 (Plasmodium falciparum (isolate 3D7)) (UniProt P62344); assay: PfCDPK1 kinase inhibitors, biochemical, TCAMS library (AID 1159585; cut-off not given, nearly all actives have IC50 up to about 0.98 µM;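 note: inhibitors leave more ATP so luminescence rises with inhibition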); details: recombinant PfCDPK1, Kinase-Glo ATP depletion luminescence
[6] = molecular target: Plasmodium falciparum protein kinase 6 (PK6, PF3D7_1337100) (UniProt Q8IDW1); assay: PfPK6 kinase inhibitors, biochemical, TCAMS library (AID 1159586); details: recombinant PfPK6, Kinase-Glo ATP depletion luminescence
[7] = molecular target: Protein kinase 7 (PK7), Plasmodium falciparum 3D7 (PF3D7_0213400) (UniProt Q7YTF7); assay: inhibition of Plasmodium PK7 catalytic activity – biochemical, TCAMS antimalarial set, Kinase-Glo luminescence (AID 1159587); details: recombinant PfPK7, Kinase-Glo ATP depletion luminescence
[8] = molecular target: Calcium-dependent protein kinase 4 (Plasmodium falciparum (isolate 3D7)) (UniProt Q8IBS5); assay: PfCDPK4 kinase inhibitors, biochemical, TCAMS library (AID 1159588; cut-off not given, nearly all actives have IC50 up to about 0.91 µM); details: recombinant PfCDPK4, Kinase-Glo ATP depletion luminescence
Calcium-dependent protein kinase 4 (Plasmodium falciparum (isolate 3D7)), sequence (Q8IBS5 whole entry, looked up): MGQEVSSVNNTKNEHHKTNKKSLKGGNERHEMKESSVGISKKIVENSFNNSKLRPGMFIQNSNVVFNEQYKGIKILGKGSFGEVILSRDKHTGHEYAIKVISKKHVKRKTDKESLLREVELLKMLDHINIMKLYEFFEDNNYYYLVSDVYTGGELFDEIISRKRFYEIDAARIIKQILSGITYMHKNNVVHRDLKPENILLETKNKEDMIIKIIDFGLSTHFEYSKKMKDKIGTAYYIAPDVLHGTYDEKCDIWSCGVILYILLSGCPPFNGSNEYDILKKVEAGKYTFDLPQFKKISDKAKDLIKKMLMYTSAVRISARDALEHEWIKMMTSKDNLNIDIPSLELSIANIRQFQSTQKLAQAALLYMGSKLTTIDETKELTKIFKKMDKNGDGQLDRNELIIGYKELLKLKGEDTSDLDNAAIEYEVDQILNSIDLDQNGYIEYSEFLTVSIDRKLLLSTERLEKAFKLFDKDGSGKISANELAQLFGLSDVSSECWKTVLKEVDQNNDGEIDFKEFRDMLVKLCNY

L-lactate dehydrogenase (Plasmodium falciparum (isolate CDC / Honduras)), sequence (Q27743 whole entry, looked up): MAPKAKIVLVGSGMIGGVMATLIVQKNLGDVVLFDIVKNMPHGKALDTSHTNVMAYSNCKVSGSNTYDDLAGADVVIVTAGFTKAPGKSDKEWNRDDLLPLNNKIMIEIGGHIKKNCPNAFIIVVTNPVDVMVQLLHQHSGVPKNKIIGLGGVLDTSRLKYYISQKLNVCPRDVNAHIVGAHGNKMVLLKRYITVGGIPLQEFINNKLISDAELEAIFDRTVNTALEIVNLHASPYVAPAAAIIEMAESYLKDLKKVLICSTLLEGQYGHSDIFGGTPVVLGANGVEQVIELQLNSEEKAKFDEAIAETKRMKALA
Protein kinase 7 (PK7), Plasmodium falciparum 3D7 (PF3D7_0213400), sequence (Q7YTF7 1-343): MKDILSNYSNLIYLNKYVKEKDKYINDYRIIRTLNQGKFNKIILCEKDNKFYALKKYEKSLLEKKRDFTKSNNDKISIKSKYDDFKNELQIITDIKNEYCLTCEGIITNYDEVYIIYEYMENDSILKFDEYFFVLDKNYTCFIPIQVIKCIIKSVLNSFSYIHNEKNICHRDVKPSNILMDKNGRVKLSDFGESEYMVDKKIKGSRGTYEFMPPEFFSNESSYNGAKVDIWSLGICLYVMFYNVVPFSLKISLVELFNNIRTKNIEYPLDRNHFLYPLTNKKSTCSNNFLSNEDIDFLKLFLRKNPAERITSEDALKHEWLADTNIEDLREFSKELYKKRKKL
Plasmodium falciparum protein kinase 6 (PK6, PF3D7_1337100), sequence (Q8IDW1 1-305): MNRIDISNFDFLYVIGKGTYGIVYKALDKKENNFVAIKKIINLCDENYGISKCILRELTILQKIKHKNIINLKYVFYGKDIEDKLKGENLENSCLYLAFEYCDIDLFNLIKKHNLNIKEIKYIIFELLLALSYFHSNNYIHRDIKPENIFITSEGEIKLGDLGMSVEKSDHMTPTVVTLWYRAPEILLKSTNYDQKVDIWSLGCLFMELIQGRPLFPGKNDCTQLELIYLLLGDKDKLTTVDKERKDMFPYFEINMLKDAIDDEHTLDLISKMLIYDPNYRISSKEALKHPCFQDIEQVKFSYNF
Calcium-dependent protein kinase 1 (Plasmodium falciparum (isolate 3D7)), sequence (P62344 whole entry, looked up): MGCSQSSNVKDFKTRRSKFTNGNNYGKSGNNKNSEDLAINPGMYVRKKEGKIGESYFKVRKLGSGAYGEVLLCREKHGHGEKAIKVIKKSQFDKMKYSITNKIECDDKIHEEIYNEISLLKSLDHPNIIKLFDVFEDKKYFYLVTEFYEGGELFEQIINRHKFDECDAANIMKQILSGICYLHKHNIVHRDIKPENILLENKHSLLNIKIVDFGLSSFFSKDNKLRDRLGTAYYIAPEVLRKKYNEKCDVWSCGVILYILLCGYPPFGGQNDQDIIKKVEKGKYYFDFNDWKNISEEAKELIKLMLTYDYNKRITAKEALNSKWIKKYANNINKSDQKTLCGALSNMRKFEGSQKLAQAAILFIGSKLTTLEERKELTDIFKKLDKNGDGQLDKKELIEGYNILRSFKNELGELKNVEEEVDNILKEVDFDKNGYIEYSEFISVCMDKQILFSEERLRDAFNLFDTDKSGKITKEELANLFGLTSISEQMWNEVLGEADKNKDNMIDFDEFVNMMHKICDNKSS

O=C(N[C@@H](CC1CCCCC1)C(=O)NCCc1ccc(Cl)c(Cl)c1)c1ccc(O)c(-c2ccc(Cl)c(Cl)c2)c1
inactive: inhibition [2] -11% | inhibition [3] -2% | outcome [5] | outcome [6] | outcome [7] | outcome [8]
active: growth inhibition [1] 99% | growth inhibition [4] 100%

COc1ccc(-c2ccc(NC(=O)c3ccc(Cl)cc3)cc2)cc1CN(C)CCN(C)C
inactive: inhibition [2] 37% | inhibition [3] -2% | outcome [5] | outcome [6] | outcome [7] | outcome [8]
active: growth inhibition [1] 61% | growth inhibition [4] 97%

COc1ccc2nc(C)cc(NN=Cc3ccc(F)cc3)c2c1
inactive: inhibition [2] 5% | inhibition [3] -8% | outcome [5] | outcome [6] | outcome [7] | outcome [8]
active: growth inhibition [1] 99% | growth inhibition [4] 100%

Cc1cc(N2CCOCC2)nc(Nc2ccc(NC(=O)Nc3ccc(F)cc3)cc2)n1
inactive: growth inhibition [1] 34% | inhibition [2] 35% | inhibition [3] -2% | outcome [5] | outcome [6] | outcome [7] | outcome [8]
active: growth inhibition [4] 101%

Cc1ccc2nc3c(cc(C(=O)NCCc4ccccc4)c(=N)n3CCCOC(C)C)c(=O)n2c1
active: growth inhibition [4] 96%
inactive: growth inhibition [1] 12% | inhibition [2] 15% | inhibition [3] 0% | outcome [5] | outcome [6] | outcome [7] | outcome [8]

Cc1ccccc1C1CCN(C2CCC(NC(=O)/C=C/c3ccccc3C(F)(F)F)CC2)CC1 (configuration not stated)
inactive: growth inhibition [1] 6% | inhibition [3] -1% | outcome [5] | outcome [6] | outcome [7] | outcome [8]
active: inhibition [2] 63% | growth inhibition [4] 83%

Cc1cccc(Cn2c(C(N)=O)nn(-c3ccc([N+](=O)[O-])cc3C#N)c2=S)c1
inactive: growth inhibition [1] 48% | inhibition [2] 1% | inhibition [3] 2% | outcome [5] | outcome [6] | outcome [7] | outcome [8]
active: growth inhibition [4] 101%

Cc1ccc2[nH]c(-c3ccc(C(=O)NCc4ccc(Cl)c(Cl)c4)cc3)nc2c1C
active: growth inhibition [4] 96%
inactive: growth inhibition [1] 26% | inhibition [2] 19% | inhibition [3] 5% | outcome [5] | outcome [6] | outcome [7] | outcome [8]

O=C(Nc1ccccc1Cl)N(Cc1cc(Cl)cc(Cl)c1)CC(O)COc1ccc(Cl)c(F)c1 (configuration not stated)
inactive: growth inhibition [1] 17% | inhibition [2] 0% | inhibition [3] 4% | outcome [5] | outcome [6] | outcome [7] | outcome [8]
active: growth inhibition [4] 93%

CN1CCN(c2ncnc3ccc(NC(=O)Nc4ccc(Cl)c(Cl)c4)cc23)CC1
inactive: inhibition [2] 7% | inhibition [3] -2% | outcome [5] | outcome [6] | outcome [7] | outcome [8]
active: growth inhibition [1] 89% | growth inhibition [4] 100%

O=C(NCCN1CCCC1)c1cccc(-c2ccc(-c3nc4ccc(F)cc4[nH]3)s2)c1
active: inhibition [2] 51% | growth inhibition [4] 100%
inactive: growth inhibition [1] 4% | inhibition [3] -1% | outcome [5] | outcome [6] | outcome [7] | outcome [8]

N#Cc1cccc(NC(=O)c2cccc(S(=O)(=O)NC3CCN(CC4CCCCC4)C3)c2)c1 (configuration not stated)
inactive: growth inhibition [1] 27% | inhibition [2] 29% | inhibition [3] 1% | outcome [5] | outcome [6] | outcome [7] | outcome [8]
active: growth inhibition [4] 101%

CCC(C)Oc1ccc2nc(N)nc(N)c2c1Cl (configuration not stated)
active: inhibition [2] 57% | growth inhibition [4] 96%
inactive: growth inhibition [1] -1% | inhibition [3] -2% | outcome [5] | outcome [6] | outcome [7] | outcome [8]

CCc1c[nH]c2c(N(c3ccccc3)S(C)(=O)=O)cc(C(=O)N[C@@H](Cc3ccccc3)[C@H](O)CNC(C)(C)CCCC(C)C)cc12
active: growth inhibition [1] 96% | inhibition [2] 99% | growth inhibition [4] 98%
inactive: inhibition [3] -1% | outcome [5] | outcome [6] | outcome [7] | outcome [8]

NC(N)=Nc1nc(-c2cc(NC(=O)C(F)(F)F)cc([N+](=O)[O-])c2)cs1
active: growth inhibition [1] 51% | growth inhibition [4] 98%
inactive: inhibition [2] 7% | inhibition [3] 5% | outcome [5] | outcome [6] | outcome [7] | outcome [8]

O=C(NCC1CCN(CCN2CCc3ccc4c(c3C2)OCO4)CC1)c1ccc(-c2ccc(C(F)(F)F)cc2)cc1
inactive: growth inhibition [1] 34% | inhibition [3] -5% | outcome [5] | outcome [6] | outcome [7] | outcome [8]
active: inhibition [2] 66% | growth inhibition [4] 93%

CC(=O)NCCCCC1NC2(C(=O)N(Cc3ccc(C(C)(C)C)cc3)c3ccccc32)C2C(=O)N(C3CCCCC3)C(=O)C12 (configuration not stated)
inactive: inhibition [2] -2% | inhibition [3] -3% | outcome [5] | outcome [6] | outcome [7] | outcome [8]
active: growth inhibition [1] 71% | growth inhibition [4] 91%

COc1cccc(CN(C(=O)Nc2ccccc2F)[C@H]2C[C@H]3C(=O)Nc4cc(F)ccc4C(=O)N3C2)c1
active: growth inhibition [1] 75% | growth inhibition [4] 93%
inactive: inhibition [2] -7% | inhibition [3] 3% | outcome [5] | outcome [6] | outcome [7] | outcome [8]

COc1ccc2nccc([C@@H](O)CN3CCC(NCc4nc5ccccc5s4)CC3)c2c1
inactive: growth inhibition [1] 5% | inhibition [2] 8% | inhibition [3] -3% | outcome [5] | outcome [6] | outcome [7] | outcome [8]
active: growth inhibition [4] 93%

O=C(Nc1ccccc1)Nc1cccc(-c2nn3c(OCC4CCCCN4)cccc3c2-c2ccncc2)c1 (configuration not stated)
inactive: inhibition [2] 9% | inhibition [3] -7% | outcome [5] | outcome [6] | outcome [7] | outcome [8]
active: growth inhibition [1] 82% | growth inhibition [4] 97%

CC(=O)Nc1ccc(OCCCCN(Cc2ccccc2C(F)(F)F)c2ccc(C#N)c(C(F)(F)F)c2)c(Cl)c1
active: growth inhibition [1] 71% | growth inhibition [4] 98%
inactive: inhibition [2] -1% | inhibition [3] -3% | outcome [5] | outcome [6] | outcome [7] | outcome [8]

Cc1[nH]c(C)c(-c2cc3ccccc3o2)c(=O)c1Cl
active: growth inhibition [4] 92%
inactive: growth inhibition [1] 13% | inhibition [2] 1% | inhibition [3] -2% | outcome [5] | outcome [6] | outcome [7] | outcome [8]

COc1ccc(-c2ccnc(-c3cccc(-c4ccccn4)n3)c2)cc1
inactive: inhibition [2] 44% | inhibition [3] -1% | outcome [5] | outcome [6] | outcome [7] | outcome [8]
active: growth inhibition [1] 84% | growth inhibition [4] 97%

COc1ccccc1C1CCN(C2CCC(NC(=O)/C=C/c3ccc(OC(F)(F)F)cc3)CC2)CC1 (configuration not stated)
active: inhibition [2] 65% | growth inhibition [4] 82%
inactive: growth inhibition [1] 11% | inhibition [3] -3% | outcome [5] | outcome [6] | outcome [7] | outcome [8]

Cc1ccc2nc(/C=C/c3cccc4cc[nH]c34)[nH]c2c1
active: growth inhibition [1] 92% | growth inhibition [4] 100%
inactive: inhibition [2] 9% | inhibition [3] -3% | outcome [5] | outcome [6] | outcome [7] | outcome [8]

COc1cccc(OC)c1CN1CCC(N(C)CCCCCCCCCN2CCC(OC(=O)Nc3ccccc3-c3ccccc3)CC2)CC1
active: growth inhibition [1] 98% | inhibition [2] 100% | growth inhibition [4] 98%
inactive: inhibition [3] -1% | outcome [5] | outcome [6] | outcome [7] | outcome [8]

COc1ccc(S(=O)(=O)NC2CCN(CCCOc3ccnc4cc(Cl)ccc34)C2)cc1OC (configuration not stated)
inactive: inhibition [2] 8% | inhibition [3] 1% | outcome [5] | outcome [6] | outcome [7] | outcome [8]
active: growth inhibition [1] 56% | growth inhibition [4] 91%

Cc1cccc2[nH]c(-c3ccc(-c4cccc(CNCc5ccccc5)c4)s3)nc12
active: growth inhibition [1] 50% | growth inhibition [4] 99%
inactive: inhibition [2] 3% | inhibition [3] -3% | outcome [5] | outcome [6] | outcome [7] | outcome [8]

O=C(/C=C/c1ccc(C(F)(F)F)cc1)N1CCC(CCN2CCC(c3c[nH]c4ccccc34)CC2)CC1
inactive: inhibition [3] -11% | outcome [5] | outcome [6] | outcome [7] | outcome [8]
active: growth inhibition [1] 77% | inhibition [2] 70% | growth inhibition [4] 100%

COc1ccc2nccc([C@@H](O)CN3CC[C@H](NCc4cnc5c(c4)NC(=O)CS5)[C@H](F)C3)c2c1
active: growth inhibition [1] 90% | growth inhibition [4] 90%
inactive: inhibition [2] -4% | inhibition [3] -2% | outcome [5] | outcome [6] | outcome [7] | outcome [8]

CC1(C)Cc2c([nH]c3ccccc23)C(CCCCCCCCC2=NC(C)(C)Cc3c2[nH]c2ccccc32)=N1
inactive: inhibition [3] -1% | outcome [5] | outcome [6] | outcome [7] | outcome [8]
active: growth inhibition [1] 88% | inhibition [2] 100% | growth inhibition [4] 99%

Cc1cc(NC(=O)c2ccco2)ccc1OC1CCN(Cc2ccc(F)cc2)C1 (configuration not stated)
active: growth inhibition [1] 92% | growth inhibition [4] 96%
inactive: inhibition [2] 5% | inhibition [3] 5% | outcome [5] | outcome [6] | outcome [7] | outcome [8]

CC(C)(NCc1ccc(OC(F)(F)F)cc1)c1nc(-c2ccc(Cl)c(O)c2)c(-c2ccncc2)[nH]1
inactive: growth inhibition [1] 32% | inhibition [3] -8% | outcome [5] | outcome [6] | outcome [7] | outcome [8]
active: inhibition [2] 65% | growth inhibition [4] 94%

Cc1ccccc1OCC(O)CNC1CCC(NCC(O)COc2ccccc2C)CC1 (configuration not stated)
active: inhibition [2] 96% | growth inhibition [4] 98%
inactive: growth inhibition [1] 24% | inhibition [3] 0% | outcome [5] | outcome [6] | outcome [7] | outcome [8]

CCOc1cc(C(=O)Nc2cccnc2)cc(Br)c1OCCC(C)C
active: growth inhibition [1] 51% | growth inhibition [4] 88%
inactive: inhibition [2] 4% | inhibition [3] 1% | outcome [5] | outcome [6] | outcome [7] | outcome [8]

NC(=O)c1ccc(-c2ccc3ccnc(N)c3c2)cc1
active: growth inhibition [1] 98% | inhibition [2] 56% | growth inhibition [4] 101%
inactive: inhibition [3] -2% | outcome [5] | outcome [6] | outcome [7] | outcome [8]

CC[C@]1(C)C[C@@H](NC(=O)NC(=O)c2ccc(OC)cc2)[C@]2(C)[C@H](C)CC[C@]3(CCC(=O)[C@H]32)[C@@H](C)[C@@H]1OC(=O)NC(=O)c1ccc(OC)cc1
active: growth inhibition [1] 98% | growth inhibition [4] 100%
inactive: inhibition [2] 10% | inhibition [3] -5% | outcome [5] | outcome [6] | outcome [7] | outcome [8]

O=S(=O)(/C=C/c1ccccc1)N(Cc1ccc(-c2ccc(CNCCc3ccccn3)cc2)cc1)CC1CCCCN1 (configuration not stated)
active: growth inhibition [1] 97% | growth inhibition [4] 100%
inactive: inhibition [2] 46% | inhibition [3] -4% | outcome [5] | outcome [6] | outcome [7] | outcome [8]

OC(CNc1ccnc(Nc2ccc(Cl)cc2)n1)c1cccc(C(F)(F)F)c1 (configuration not stated)
inactive: inhibition [2] 9% | inhibition [3] 4% | outcome [5] | outcome [6] | outcome [7] | outcome [8]
active: growth inhibition [1] 84% | growth inhibition [4] 101%
